The source of these data is PubChem BioAssay AID651784 (National Center for Advancing Translational Sciences (NCATS), 2012).

Results filed as inconclusive are left out. Activity calls are given as the source filed them. The call rests on the fitted dose curve; in most records, active means well fitted inhibition curve with a large enough effect; inconclusive means small, poorly fitted or top-dose-only effect; inactive means no such curve, though single readings can be large or run the other way.
Potency means the concentration at half of the fitted maximal effect.

The assay can be described thus: Acumen qHTS Assay for Inhibitors of the mTORC1 Signaling Pathway in MEF (Tsc2-/-, p53-/-) Cells: Hit Validation.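 Further: phospho-rpS6 Ser235/236 immunofluorescence normalized to propidium iodide cell count; nearly all actives have a fitted effect of over 65% in size.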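 On activity change, negative = inhibition: cells exposed to compound for 24 hours; plate controls were DMSO for no effect and 7.5 nM rapamycin control for full effect.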 Particulars: Acumen imaging; activity change, negative = inhibition: at 37.3 µM (top of the series).
For the compound `Cc1ccc(C)c(NC(=O)c2nc(S(=O)(=O)Cc3ccc(F)cc3)ncc2Cl)c1`, the activity change, negative = inhibition is -90.5%.

As to `CCOC(=O)N1CCN(Cc2nc3cc(NC(=O)c4ccc([N+](=O)[O-])cc4)ccc3n2C(C)C)CC1`, the activity change, negative = inhibition is -17.8%.

`CC(C)(C)C(=O)Nc1ccc(-c2nc3ccc(NC(=O)C(C)(C)C)cc3[nH]2)cc1`: the activity change, negative = inhibition is -3.72%.

In the case of `CC(C)N(C(=O)CSc1nc2ccc(Cl)cc2[nH]1)c1ccccc1`, the activity change, negative = inhibition was -16%.

Regarding `CCS(=O)(=O)c1oc(-c2ccc(F)cc2)nc1S(=O)(=O)c1ccccc1`, the Potency is 0.369 µM (active).

Turning to `CCOc1ccccc1NS(=O)(=O)c1ccc(-c2cnc(C3CC3)o2)cc1`, the Potency was 0.464 µM (active).

With `Cc1nc2scc(C)n2c(=O)c1S(=O)(=O)Nc1ccc(N2CCOCC2)c(Cl)c1`, the Potency is 1.47 µM (active).

As to `O=C(NCc1ccccc1)c1nc(S(=O)(=O)Cc2ccccc2)ncc1Cl`, the Potency was 5.85 µM (active).

Take `CCn1c(=O)sc2cc(NS(=O)(=O)c3ccc(F)c(C)c3)ccc21`: the activity change, negative = inhibition is -28.9%.

As for `CCCCN1C(=O)C(O)(c2c(C)[nH]c3ccccc23)c2cc(Br)ccc21` (stereo not given), the activity change, negative = inhibition is -47%.

Take `COc1ccc(S(=O)(=O)NCCc2csc3nc(-c4ccc(Cl)cc4)nn23)cc1C`: the Potency was 11.7 µM (active).

As to `Cc1ccc(C(=O)CC2(O)C(=O)N(Cc3ccccc3)c3ccccc32)c(C)c1` (stereo not given), the activity change, negative = inhibition is -24%.

Regarding `CCOc1ccc(S(=O)(=O)N(C(=O)c2ccncc2)c2ccc3oc(C)c(C(=O)OC)c3c2)cc1`, the Potency was 3.69 µM (active).

In the case of `CCc1ccc(-n2c(=O)c3c4c(sc3n(CC(=O)c3ccc(F)cc3)c2=O)CCC4)cc1`, the activity change, negative = inhibition was -153%.

For the compound `Cc1ccc(CN(Cc2cccn2-c2nnc(N3CCCC3=O)s2)C(=O)Nc2ccccc2C(F)(F)F)cc1`, the activity change, negative = inhibition is -12.7%.
